Bioassay records (PubChem)
The list is not random: actives were taken first. Their share in the collection is about 12%.
Sfp inh: qHTS Assay for Inhibitors of Bacillus subtilis Sfp phosphopantetheinyl transferase (PPTase); Potency, µM, for inactives: largest response in the series, negative = inhibition, hits mostly inhibitors; hit rate 3.5% among 310,000; Biochemical Sfp PPTase activity, qHTS; 4'-phosphopantetheinyl transferase ffp (Bacillus subtilis), Q9F4F7; AID 1490, 2009;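 also: the enzyme is Sfp with the accession as filed and its product quenches rhodamine fluorescence; 0% = enzyme reaction without inhibitor and -100% = no enzyme wells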
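Fluorescence-quenching assay with 15 nM Sfp, 5 uM rhodamine-CoA and 12.5 uM BHQ-2-labelled ybbR peptide in pH 7.6 Hepes/MgCl2 buffer. Enzyme was pre-incubated with compound for 15 min at room temperature. Rate was taken from the 30-min fluorescence change (525/598 nm).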
L3MBTL1 block: qHTS Assay for the Inhibitors of L3MBTL1 | Lethal(3)malignant brain tumor-like protein 1 (Homo sapiens), Q9Y468 | Potency, µM (top dose mostly 57.1 µM), without a hit: at the top dose activity, negative = inhibition, usual class: inhibitors | hit rate 0.66% among 230,000 | AlphaScreen L3MBTL1–H3K9me1 peptide binding | AID 485360, 2010; also: % is scaled to controls: 0 for no effect and ±100 for the full control effect; nearly all actives have a fitted effect of over 60% in size
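AlphaScreen proximity signal between nickel-chelate acceptor and streptavidin donor beads (final 10 ug/mL) reports binding of 50 nM L3MBTL1 to 75 nM biotin-H3 K9me1 peptide; complex incubated with compounds 30 min at room temperature; cefsulodin titration as control.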
G9a block: qHTS Assay for Inhibitors of Histone Lysine Methyltransferase G9a; Histone-lysine N-methyltransferase EHMT2 (Homo sapiens), Q96KQ7; G9a H3K9 monomethylation, AlphaScreen, 2 h; hit rate 8.8% among 350,000; Potency, µM (top dose mostly 102 µM), for inactives: at the highest dose activity, negative = inhibition, usual class: inhibitors; also: % is scaled to controls: 0 for no effect and ±100 for the full control effect; nearly all actives have a fitted effect of over 75% in size
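Chemiluminescent proximity detection of H3K9 monomethylation, read after 10 min bead incubation in the dark. Reaction: 20 nM G9a, 500 nM biotin-H3K9 peptide, 20 uM SAM cofactor, 2 h, room temperature, following 15 min enzyme-compound preincubation.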
HP1b chromo inh: HTS for Inhibitors of HP1-beta Chromodomain Interactions with Methylated Histone Tails | hit rate 0.56% among 390,000 | Potency, µM (series often up to 114 µM), inactives show at the highest dose activity change, negative = inhibition, actives largely listed as inhibitors | AlphaScreen HP1-beta / biotin-H3K9me3 peptide binding; also: nearly all actives have a fitted effect of over 70% in size
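AlphaScreen: HP1-beta (50 nM) preformed 30 min with biotin-H3(1-18)K9me3 peptide (50 nM) in PBS pH 7.4, 0.01% Tween-20. Compound added for 30 min at RT, then streptavidin donor/nickel chelate acceptor beads (10 ug/mL) for 30 min.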
JMJD2A Tudor inh: qHTS Assay for Inhibitors of JMJD2A-Tudor Domain. hit rate 4.4% among 390,000. AlphaScreen JMJD2A-Tudor / H3K4me3 peptide binding. AID 504339, 2011. Potency, µM (doses to about 114 µM), inactives show at the top dose activity change, negative = inhibition, usual class: inhibitors. Lysine-specific demethylase 4A (Homo sapiens), O75164; also: % is scaled to controls: 0 for no effect and ±100 for the full control effect; nearly all actives have a fitted effect of over 50% in size
Target sequence (O75164 whole entry, looked up, the tested form may be a part): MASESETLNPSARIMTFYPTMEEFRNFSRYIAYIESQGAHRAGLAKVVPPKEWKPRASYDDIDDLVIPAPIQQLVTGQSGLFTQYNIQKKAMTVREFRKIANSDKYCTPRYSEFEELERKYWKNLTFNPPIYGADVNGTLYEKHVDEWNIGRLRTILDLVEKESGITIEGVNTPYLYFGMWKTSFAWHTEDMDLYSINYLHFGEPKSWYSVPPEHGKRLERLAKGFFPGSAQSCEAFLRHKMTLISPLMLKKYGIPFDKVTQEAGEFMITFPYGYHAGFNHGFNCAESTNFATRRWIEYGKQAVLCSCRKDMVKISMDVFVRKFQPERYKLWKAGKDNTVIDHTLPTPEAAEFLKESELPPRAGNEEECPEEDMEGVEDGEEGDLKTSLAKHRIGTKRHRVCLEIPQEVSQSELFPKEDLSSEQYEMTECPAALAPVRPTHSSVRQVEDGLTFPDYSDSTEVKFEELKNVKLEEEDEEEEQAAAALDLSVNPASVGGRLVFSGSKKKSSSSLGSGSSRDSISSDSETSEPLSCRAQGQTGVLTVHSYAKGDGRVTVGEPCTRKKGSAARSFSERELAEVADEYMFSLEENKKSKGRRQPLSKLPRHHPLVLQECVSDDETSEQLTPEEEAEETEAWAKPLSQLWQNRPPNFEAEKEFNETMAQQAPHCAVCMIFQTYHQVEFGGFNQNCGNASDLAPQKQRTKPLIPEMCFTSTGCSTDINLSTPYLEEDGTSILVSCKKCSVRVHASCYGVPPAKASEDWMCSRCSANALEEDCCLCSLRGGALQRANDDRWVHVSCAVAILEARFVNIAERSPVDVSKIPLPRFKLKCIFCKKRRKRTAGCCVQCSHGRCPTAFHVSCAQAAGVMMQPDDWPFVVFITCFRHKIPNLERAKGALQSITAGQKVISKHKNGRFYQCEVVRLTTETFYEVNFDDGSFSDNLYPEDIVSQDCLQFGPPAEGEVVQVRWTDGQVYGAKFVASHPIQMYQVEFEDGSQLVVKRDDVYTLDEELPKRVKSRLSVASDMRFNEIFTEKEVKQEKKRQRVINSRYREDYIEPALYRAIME
BAZ2B block: qHTS Assay for Inhibitors of BAZ2B; Bromodomain adjacent to zinc finger domain protein 2B (Homo sapiens), Q9UIF8; AlphaScreen BAZ2B-H3K14Ac peptide displacement; Potency, µM (doses to about 114 µM), for the others: top-dose activity change, negative = inhibition, actives largely listed as inhibitors; hit rate 4.4% among 360,000; AID 504333, 2011; also: % is scaled to controls: 0 for no effect and ±100 for the full control effect; nearly all actives have a fitted effect of over 60% in size
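Multi-concentration screen (max 110 uM) measuring displacement of acetylated histone H3 peptide from BAZ2B by AlphaScreen, using 50 nM protein, 50 nM peptide and 10 ug/mL streptavidin donor plus Ni-chelate acceptor beads.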
Starred values were filed as active, the others as inactive; u = inconclusive; x = no result shown; ! = a repeat was not active; [ ] = remark or other dose. Calls follow the shape of the dose curve; as a rule, active = well fitted curve in the direction sought with a large enough effect; inconclusive = small, poorly fitted or top-dose-only effect, or another doubt; inactive = no such curve, though single readings can be large; an effect the other way counts as inactive or inconclusive. Potency is read from the fitted curve at half-maximal effect.

SMILES	Sfp inh	L3MBTL1 block	G9a block	HP1b chromo inh	JMJD2A Tudor inh	BAZ2B block
Cc1cc(N(C)C)ccc1N=Nc1ccc(N)cc1	x	x	x	45µM*	20µM*	x
CC(C)C1C(=O)N2CCCC2[C@]2(O)O[C@@](NC(=O)[C@@H]3C=C4c5cccc6[nH]cc(c56)C[C@H]4N(C)C3)(C(C)C)C(=O)N12 (some centres not stated)	-16%	x	x	x	x	x
COc1ccccc1CCNCc1cccc(C(F)(F)F)c1	13%	-1%	71µM*	12%	-31%	8%
COc1ccc2[nH]cc(CCN=C(NC(=O)c3ccccc3OC)Nc3nc(C)cc(C)n3)c2c1	x	x	u	-4%	u	25µM*
CNC(=O)Oc1ccc2ncccc2c1	2%	0%	45µM*	46%	8%	-2%
CCCCCCC[n+]1ccc(-c2cc[n+](CCCCCCC)cc2)cc1	-17%	-2%	4.5µM*	3%	u	79µM*
CNCC/C=C\c1cccnc1	9%	x	x	x	x	x
CCOc1cc(C2NCc3ccccc3-n3cccc32)ccc1OC (configuration not stated)	6%	x	u	-9%	u	u
C=CCn1c(O)c(N=Nc2c(C)n(C)n(-c3ccccc3)c2=O)c(=O)[nH]c1=S	20µM*	20µM*	0.79µM*	10%	25µM*	7.1µM*
O=C1NC(=O)N(c2ccccc2)C(=O)/C1=C/c1ccoc1	u	u	40µM*	23%	-14%	u
CCOC(=O)C1CCN(/C=C2/C(=O)NC(=S)N(c3ccccc3F)C2=O)CC1	-9%	6%	x	13%	1%	-10%
C/C(=N\NC(=S)Nc1ccccc1)c1c(O)n(C)c(=O)n(C)c1=O	28µM*	-1%	1.3µM*	-8%	18µM*	-4%
CCCOc1ccc(C(=O)CCC(=O)NNC(=O)c2ccncc2)cc1	12%	x	56%	29%	-6%	5%
O=[N+]([O-])c1cccc(O)c1	x	1%	-19%[0.501 µM]	9%	-10%	-2%
CCN1C[C@@]2(COC)[C@H]3[C@@H](OC)[C@H]4C1[C@@]3([C@H](OC)C[C@@H]2O)[C@H]1C[C@@]2(O)[C@@H](OC(=O)c3ccccc3)[C@@H]1[C@@]4(OC(C)=O)[C@H](O)[C@@H]2OC	6%	x	11%[21.5 µM]	x	x	x
N#CC(C#N)=Cc1cccnc1	-25%	11%	x	-24%	-4%[57.1 µM]	-1%
O=C(N/N=C/c1c(O)n(Cc2ccc(F)cc2)c(=O)[nH]c1=O)c1ccccc1O	-1%	6%	45µM*	30%	u	u
CCOC(=O)c1cc(CC)sc1/N=C/c1c(O)[nH]c(=S)[nH]c1=O	8.9µM*	-10%	u	-3%	-23%	-15%
C[CH2][Hg][S]c1ccccc1C(=O)O	16µM*	x	u	u	18µM*	x
CN(C)c1ccc(Cc2ccc(N(C)C)cc2)cc1	x	x	x	20µM*	25µM*	x
Cc1cc(C=C2C(=O)N(C)C(=S)N(C)C2=O)c(C)n1-c1ccncc1	40µM*	-22%	50µM*	u	45µM*	-25%
COc1ccc(-n2c(O)c(/C(C)=N/Nc3ccccc3)c(=O)[nH]c2=O)cc1	0%	1%	40µM*	42%	-15%	-6%
CC[C@H]1C(=O)OC[C@H]1Cc1cncn1C	10%	x	5%[21.5 µM]	x	x	x
COCCNC(=O)Cn1cc(/C=C2\C(=O)NC(=O)N(c3ccccc3F)C2=O)c2ccccc21	0%	x	6%	49%	-6%	2%
COC1=C[C@H]2[C@H]3Cc4ccc(OC)c(O)c4[C@@]2(CCN3C)CC1=O	-6%	x	x	x	x	x
SMILES	Sfp inh	L3MBTL1 block	G9a block	HP1b chromo inh	JMJD2A Tudor inh	BAZ2B block
COc1cccc(N2C(=O)NC(=O)/C(=C/c3ccc4c(c3)Cc3ccccc3-4)C2=O)c1	56µM*	x	7.1µM*	43%	56µM*	45µM*
O=S1OCC2C(CO1)C1(Cl)C(Cl)=C(Cl)C2(Cl)C1(Cl)Cl (configuration not stated)	-7%	x	x	x	x	x
c1ccc2c(c1)c1cc[n+]2CCCCC[n+]2ccc(c3ccccc32)NCCCCCN1	-10%	x	x	x	x	x
CCCCCCC(=O)OC1CC(C)(C)NC(C)(C)C1	-5%	x	2%[59 µM]	x	x	x
CCN1C(=O)C(=C/C=C/c2ccco2)C(=O)N(CC)C1=S	40µM*	13µM*	13µM*	u	50µM*	45µM*
CN1C(=O)C(=Cc2ccc(N3CCOCC3)c([N+](=O)[O-])c2)C(=O)N(C)C1=O	22µM*	-1%	35µM*	x	x	-35%
COc1cc(/C=C2/C(=O)NC(=O)N(c3ccccc3)C2=O)ccc1O	8.9µM*	-10%	35µM*	34%	-11%	-1%
O=C1NC(=O)[C@]2(Cc3ccccc3N3CCN(c4ccccc4)CC32)C(=O)N1c1ccccc1 (some centres not stated)	-3%	-4%	3.2µM*	14%	u	-31%
NC(N)=N/N=C/c1cn(-c2ccccc2)nc1-c1cccs1	79µM*	-6%	-8%	3%	u	u
CC(C)(C)C(O)C(Cc1ccc(Cl)cc1Cl)n1cncn1 (configuration not stated)	22%	x	x	x	x	x
CCCCn1c(O)c(/C=C2/C=CC=N2)c(=O)[nH]c1=O	14%	-10%	u	23%	-3%	-15%
Cn1c(=O)cc(OCC(=O)N2CCN(C3CCCCC3)CC2)c2ccccc21	17%	6%	-1%[59 µM]	30%	-19%	6%
OC(c1ccc(Cl)cc1)(c1cncnc1)c1ccccc1Cl (configuration not stated)	-12%	x	x	x	x	x
CCOc1cc2c(cc1OCC)-n1cccc1C(c1cccc(OCC)c1O)NC2 (configuration not stated)	-8%	x	45µM*	u	45µM*	u
CCCCCCN1CCN(c2ccccc2Cl)CC1	-15%	3%	6%	-19%	56µM*	71µM*
CC1N(C)c2cc(NC(=O)c3ccco3)c(P(=O)(Nc3ccc([N+](=O)[O-])cc3)N3CCOCC3)cc2C1(C)C (configuration not stated)	13%	x	50µM*	u	u	u
